Screens from PubChem.
Shown are actives, neighbours in structure and some others; about 32% of the full set was active somewhere.
CYP2C19 act – cytochrome P450 2C19 (human) activation | activation factor at 5 µM | 96,000 tested, under 10 active | P33261 | AID 1025 | recombinant CYP2C19, luciferin-H EGE luminescence; hits give high values; 0 = fully inhibited enzyme, 1 = untreated enzyme;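 active = activation factor of at least 2 at 5 µM in the primary screen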;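 note: 0 = wells with 2.5 mM tranylcypromine and 1 = vehicle-only wells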
Target sequence (P33261 whole entry, looked up): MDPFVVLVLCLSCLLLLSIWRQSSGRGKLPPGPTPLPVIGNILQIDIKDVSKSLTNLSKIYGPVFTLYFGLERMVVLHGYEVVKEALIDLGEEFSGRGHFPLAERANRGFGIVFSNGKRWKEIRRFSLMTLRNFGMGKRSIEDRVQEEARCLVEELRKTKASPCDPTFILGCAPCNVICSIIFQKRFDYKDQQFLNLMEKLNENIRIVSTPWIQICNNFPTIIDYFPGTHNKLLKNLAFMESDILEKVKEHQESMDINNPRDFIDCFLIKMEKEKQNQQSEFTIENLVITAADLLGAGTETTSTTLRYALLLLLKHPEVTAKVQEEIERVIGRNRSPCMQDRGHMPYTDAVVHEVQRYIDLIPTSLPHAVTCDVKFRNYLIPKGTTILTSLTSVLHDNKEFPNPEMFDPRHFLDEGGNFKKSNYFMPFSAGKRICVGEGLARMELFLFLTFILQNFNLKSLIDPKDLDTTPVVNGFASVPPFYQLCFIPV
PostGolgi ctrl – growth of the yeast control strain, post-Golgi counter-screen; inhibition, % at 10 µM; AID 738; efflux-deficient yeast background strain, growth absorbance A615, 16 h; 98,000 tested, 5% active
CYP2C19 inh – blocks human cytochrome P450 2C19 | P33261 | AID 778 | 96,000 tested, 21% active | CYP2C19 Supersomes, luciferin-H EGE luminescence, 30 min | inhibition, % at 5 µM;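 active = CYP2C19 inhibition above a set limit at 5 µM in the primary screen, cut at about 50% in these data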;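 note: plate controls were negative control wells for no effect and 2.5 mM tranylcypromine positive control for full effect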
CYP2C9 inh – blocks human cytochrome P450 2C9; P11712; CYP2C9 Supersomes, luciferin-H conversion, luminescence; inhibition, % at 5 µM; 96,000 tested, 20% active; AID 777;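 active = blocking of liver enzyme CYP2C9 beyond about 50% at 5 µM, limit read from the data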
CYP2C9 activ – activators of human CYP2C9; recombinant CYP2C9, luciferin-H conversion, luminescence; hits give high values; factor 1 = untreated enzyme, 0 = blocked; activation factor at 5 µM; 96,000 tested, 1.4% active; AID 1024;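 active = activation factor of 2 or more for CYP2C9 at a 5 µM dose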;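 note: 0 = sulfaphenazole-blocked wells and 1 = vehicle-only wells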
PostGolgi yeast – growth inhibition of a yeast mutant, post-Golgi transport screen. 98,000 tested, 0.9% active. AID 739. inhibition, % at 10 µM. post-Golgi transport phenotypic cell assay;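 note: yeast cells grown in 1536-well plates; yeast grown about 18 h at 30C before absorbance read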
Starred values were filed as active, the others as inactive; / = no result given. Cut-off read from the data, not from the text of the source, unless noted: active = inhibition above about 30%; inactive = the rest.

SMILES	CYP2C19 act	PostGolgi ctrl	CYP2C19 inh	CYP2C9 inh	CYP2C9 activ	PostGolgi yeast
C=C(C)CN=c1scc(C)n1/N=C/c1ccco1	0.1	-1.0	87.6*	44.2	0.6	3.4
CC(=O)Nn1c(COc2ccccc2C)nc2ccccc2c1=O	0.2	6.6	75.7*	77.0*	0.2	-8.2
CC(C)NC(=O)CSc1nc2ccccc2n1-c1ccccc1	/	3.0	/	/	/	-6.7
CCc1cc(C)cc(OCCNC(=O)c2cncc(Br)c2)c1	0.3	13.3	71.6*	23.1	0.8	1.2
COc1ccccc1N(CC(=O)NC1CCCCC1)S(C)(=O)=O	0.7	7.9	26.9	14.7	0.9	18.3
c1ccc(NC(=NCc2ccco2)c2ccccc2)cc1	0.9	6.2	8.2	19.4	0.8	10.6
c1ccc(Cn2ncc3c(N4CCCCC4)ncnc32)cc1	0.3	3.2	67.4*	30.3	0.7	7.6
C=CCNC(=O)c1ccc2c(c1)nnn2C	1	5.6	4.2	-0.5	1	-5.0
c1ccc(-c2cc3c(N4CCOCC4)ncnc3s2)cc1	0.2	7.2	78.7*	33.7	0.7	9.8
CC(=O)c1ccc(-n2c(C)ccc2-c2ccccc2)cc1	0.1	9.8	91.2*	79.7*	0.2	14.6
COC(=O)c1ccc(OCCOc2ccccc2)cc1	0.3	-0.3	67.2*	54.4*	0.5	-18.6
CCC/C(O)=C1\C(=O)CCCC1=NCCCCCC(=O)O	1	-3.6	-1.9	-0.4	1	8.0
O=C(CSCc1c(Cl)cccc1Cl)Nc1ccc2c(c1)OCO2	0.9	15.9	12.3	75.0*	0.3	-1.8
CCn1c(CCCNC(=O)c2ccc(F)cc2)nc2ccccc21	0.6	3.5	43.9	22.9	0.8	4.8
O=C1CSC2(C(=O)N3CCCc4cccc2c43)N1c1cccc(C(F)(F)F)c1 (configuration not stated)	0.8	17.8	20.3	25.5	0.7	-1.1
CCOC(=O)c1c(C)oc2c1c(C(c1cccnc1)N1CCN(C)CC1)c(O)c1ccccc12 (configuration not stated)	0.4	/	63.4*	16.3	0.8	/
Cc1ccc2nc(NC(=O)CSc3nc4c(c(=O)n3C)SC(C)C4)sc2c1 (configuration not stated)	0.5	26.7	48.4	68.3*	0.3	-1.3
CCC1(C)Cc2ccccc2-c2nc(-c3ccccc3)oc(=O)c21 (configuration not stated)	1.2	8.8	-18.5	46.3	0.5	-1.7
Cc1cc2c(c(=O)n1CCCn1ccnc1)C(c1ccco1)C(C#N)=C(N)O2 (configuration not stated)	0.2	12.3	76.4*	100.4*	0	2.7
O=C(CCc1ccc(S(=O)(=O)N2CCOCC2)cc1)Oc1ccccc1	0.9	5.1	5.2	22.0	0.8	3.8
COc1ccc(S(=O)(=O)CCC(=O)NCCc2ccc(Cl)cc2)cc1	0.3	2.7	70.6*	71.0*	0.3	7.5
NC(=O)C1CCN(C(=O)CN2CCN(c3cccc(C(F)(F)F)c3)CC2)CC1	1.1	3.9	-6.0	-0.2	1	-7.2
COc1cc(OC)cc(C(=O)NCCOc2ccccc2)c1	0.4	1.4	62.3*	13.6	0.9	-0.3
Cc1ccc(C(=O)Nc2nc(=O)n(C(=O)CC(C)C)s2)cc1	0.9	12.7	7.5	84.1*	0.2	0.3
O=S(=O)(NCC(c1cccnc1)N1CCN(c2ccc(F)cc2)CC1)c1cccs1 (configuration not stated)	0.1	54.6*	88.1*	57.6*	0.4	78.1*
SMILES	CYP2C19 act	PostGolgi ctrl	CYP2C19 inh	CYP2C9 inh	CYP2C9 activ	PostGolgi yeast
CCOC(=O)c1cc(C#N)c(Oc2ccccc2)nc1-c1ccccc1	0.8	17.6	21.8	33.1	0.7	8.0
CCOC(=O)N1CCC(NC(=O)CSCc2cnn(-c3ccccc3)c2-n2cccc2)CC1	0.4	2.6	57.2*	51.4*	0.5	9.2
CCn1c(SCc2nc3ccccc3c(=O)[nH]2)nnc1-c1cccnc1	0.1	14.8	90.3*	-5.5	1.1	-0.8
CCCCn1c(-c2ccsc2)nc2c1c(=O)[nH]c(=O)n2CCC	0.8	14.1	17.2	23.1	0.8	3.3
O=C(Cc1sc(-c2ccccc2Cl)nc1-c1ccccc1)Nc1ccc(F)cc1	0.6	-1.1	38.9	72.7*	0.3	18.6
COc1ccc2oc(C(=O)OCC(=O)NC(=O)NC(C)C)c(C)c2c1	0.9	15.6	14.5	9.0	0.9	-14.6
COC(=O)c1c(C)noc1-c1cc(C)on1	0.9	4.6	13.6	-23.6	1.2	-4.4
Cc1cccc(-c2cc3nc4c(c(NCc5ccco5)n3n2)CCCC4)c1	0.8	42.3*	15.4	34.7	0.7	2.8
O=C(CCn1c(=O)oc2ccccc21)NCCCN1CCCC1=O	1.1	29.3	-6.0	-13.4	1.1	-12.8
O=C(CCCc1nc(-c2ccccc2)no1)NCc1cccnc1	0.8	5.1	20.8	31.1	0.7	-1.1
CCC1CCCCN1C(=O)CSc1nnc(-c2ccc(Cl)cc2)o1 (configuration not stated)	0.2	8.0	82.5*	32.8	0.7	-19.7
COc1ccc(NC(=O)C23CC4CC(C2)CC(n2cnc(Br)n2)(C4)C3)cc1Cl	0.9	9.1	9.6	-0.4	1	10.8
Cc1sc2nc(C3CC3)nc(N3CCN(S(=O)(=O)c4ccc(F)cc4)CC3)c2c1C	0.6	25.0	37.0	59.2*	0.4	-2.2
Cc1ccc2c(c1)C1(OCCO1)C(=O)N2	1	6.2	-1.9	3.4	1	-2.9
CC1=C(C(=O)Nc2cccc(C)n2)C(c2ccc3c(c2)OCO3)C2=C(CC(c3ccco3)CC2=O)N1 (configuration not stated)	0.1	-4.3	86.5*	93.9*	0.1	13.2
COc1ccc(S(=O)(=O)NCCSCc2cccs2)cc1	0.1	18.4	93.7*	28.5	0.7	4.8
CCOc1cccc2cc(C(=O)N3CCc4ccccc4C3)c(=O)oc12	0.3	1.4	68.5*	-145.8	2.5*	-2.4
CCc1nc2ccccc2c(C(=O)OCC(=O)Nc2cccc(S(=O)(=O)N3CCOCC3)c2)c1C	0.8	2.6	23.6	2.7	1	-4.2
CCOC(=O)c1sc(NC(=O)c2ccccc2)cc1C	0.8	4.6	23.8	27.5	0.7	-7.3
O=c1cc(CO)occ1OCc1cccc(F)c1	0.7	33.3*	26.2	-19.6	1.2	10.9
CCN(CC)CCOC(=O)c1cccc(Cl)c1	0.9	10.6	13.5	9.0	0.9	-1.9
O=C(O)c1cccnc1SCCc1ccccc1	0.9	1.4	5.9	25.3	0.7	-3.6
CC1=C(C(=O)OCCOC(C)C)C(c2cccnc2)C2=C(CCCC2=O)N1 (configuration not stated)	0.3	2.1	70.0*	55.7*	0.4	-0.7
CN=C(Nc1ccc(C(=O)OC)cc1)SC1CC(=O)N(c2ccccc2F)C1=O (configuration not stated)	0.8	3.0	16.5	48.6	0.5	-4.3
Cc1nnc(NC(=O)CSc2nc(C(C)C)nc3sc(C)c(C)c23)s1	0.8	5.7	22.5	31.4	0.7	6.3
